The values that follow come from PubChem BioAssay (NCI).

About 83,000 compounds went through this panel and 20% of them were active in at least one assay; those are over-represented in the sample as a whole.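 Activity criterion: percent growth below 10, measured after cells in 96-well plates were exposed to a single compound concentration for 48 hours.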 Values without a mark were called inactive. The source made the active and inactive calls.

The test system of the assay is NCI-H522 lung. Description: NCI-60 one-dose screen, 48 h (100 = growth as untreated, 0 = no growth, -100 = all killed). Particulars: 10 µM unless noted.
On to `Cc1ccc2oc(=O)cc(C3c4ccc([nH]4)C(c4cc(=O)oc5ccc(C)cc45)c4ccc([nH]4)C(c4cc(=O)oc5ccc(C)cc45)c4ccc([nH]4)C(c4cc(=O)oc5ccc(C)cc45)c4ccc3[nH]4)c2c1` (stereo not drawn), for which the growth was -63.5% (active).

Turning to `O=C1c2cccc3cccc(c23)C(=O)N1CCCCN1CCN(CCCCOc2ccc(-c3nc4ccc(N5CCOCC5)cc4[nH]3)cc2)CC1`, the growth is 70.4%.

Consider `Cn1cc(-c2nonc2-c2cn(C)c3ccc(F)cc23)c2cc(F)ccc21`, for which the growth was 22%.

In the case of `CCOC(=O)n1cc(-c2nonc2-c2cn(C)c3ncccc23)c2cc(F)ccc21`, the growth was 72%.

As to `C=CC(COC(c1ccccc1)(c1ccccc1)c1ccccc1)N(CC)CC` (stereo not drawn), the growth was 54.9%.

Take `COCCNc1ccc2c3c(cccc13)C(=O)N(CCN(C)C)C2=O`: the growth was -25.6% (active).

With `O=C1CC(=NCC(=O)n2c(-c3ccccc3)nc3ccccc32)NN1`, the growth was 84.5%.

On to `CC/C=C\C[C@H]1C/C=C2/C(=O)C=C[C@H]2C/C=C\CCCC(=O)O1`, for which the growth is -17.7% (active).

In the case of `CCOC(=O)c1sc2nc(-c3cccc(OC)c3)nc(N3CCOCC3)c2c1C`, the growth was 85.8%.

`CC(=O)Nc1ccc(S(=O)(=O)Nc2cccc(-c3nc(-c4ccc(NC(=O)c5cccnc5)cc4Cl)no3)c2)cc1`: the growth was 11.2%.

`COc1nc2c(c(=O)n1C)CN(Cc1ccccc1)C=N2`: the growth is 95.1%.

As for `CCC(=O)c1ccc(Cl)s1`, the growth is 93.7%.

For the molecule `O=S(=O)(Nc1ccc(I)cc1F)c1ccc(-c2cnc(C3CC3)o2)cc1`, the growth is 31.2%.
